In all, about 220,000 compounds went through this assay and about 2,600 (1.2%) were called active.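 Rule for the calls: active = activation above the mean of all tested compounds plus 3 SD, set per screening run (cut at about 8.8% in these data); inactive = the rest.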 Many of the other results were omitted from the sample, so actives are more common in it than they were.
target: Wee1-like protein kinase (Homo sapiens) (UniProt P30291); test: compounds stabilizing Wee1-luciferase fusion – cell-based, HeLa, Wee1K328M-luciferase, luminescence, primary screen (AID 1321); details: HeLa Luc-Wee1K328M stability, at 5 µM, hits give high values, 100% = proteasome inhibitor MG132 effect;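 note: cells exposed to compound for 20 h before luminescence read; 0% = DMSO alone and 100% = MG132 at 30 µM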

Reporter increase, active:
CCCC1=Nc2cc(C(=O)NCc3ccco3)ccc2Sc2ccccc21 11.6%
Cc1ccc(N=C2NC(=O)c3cccc([N+](=O)[O-])c32)cc1 8.82%
CCN(CC(=O)Nc1ccc(Cl)c(S(=O)(=O)N(C)C)c1)Cc1nc2ccccc2c(=O)[nH]1 9.09%
N#C/C(=C\c1ccc(-c2cccc([N+](=O)[O-])c2)o1)C(=O)NCCN1CCOCC1 9.19%
O=C(Nc1cccc2ncccc12)C(Cl)(Cl)Cl 9.1%
COc1ccccc1N1CCN(c2ccc([N+](=O)[O-])nc2)CC1 12.9%
Cc1ccc(-c2nc3ccccc3[nH]c2=O)cc1 9.13%
COc1cccc(/C=N/NC(=O)CNC(=O)c2ccc(S(=O)(=O)N3CCOCC3)cc2)c1OC 12.4%
Cc1ccc(NC(=O)OCCNC(=O)c2ccncc2)cc1 14.4%
O=C(COC(=O)c1ccccc1SCC(=O)NC1CCCCC1)NC1CCCCC1 11.2%
COc1cccc(OCCOc2cccc(/C=N/n3cnnc3)c2)c1 10.7%
COc1ccc(NC(=O)COC(=O)CNC(=O)C2CCCCC2)cc1 11.6%
O=C(N/N=C/c1ccco1)c1csc2c1CCCC2 9.05%
C=CCn1c(=S)sc2c(=O)[nH]c(C)nc21 9.98%
COc1ccc(-c2ccc(CNCCCN3CCOCC3)o2)cc1Cl 8.92%
Cn1c(NN)nc2sc3c(c2c1=O)CCC3 11.1%
CCOc1ccc(NC(=S)NC(=O)/C=C/c2ccc(OC)cc2)c([N+](=O)[O-])c1 9.57%
Cc1ccc(C(=O)Nc2cccc3ncccc23)cc1[N+](=O)[O-] 54.1%
COCCCNC(=O)c1c(F)c(F)c(F)c(F)c1F 9.02%
Cc1ccccc1CSc1nnc(CCCCCNC(=O)OC(C)(C)C)o1 15.4%

Reporter increase, inactive:
CC(C)N(Cc1nc(-c2ccc3c(c2)OCO3)no1)CC1CCC(=O)N1 (stereo not given) 2.1%
FC(F)(F)c1cccc(-c2nc(COc3ccc(Cl)cc3Cl)no2)c1 1.86%
O=C(NNS(=O)(=O)Cc1ccccc1)c1ccc([N+](=O)[O-])cc1 -1.88%
COc1ccccc1NC(=O)c1cc(Cl)nc2ccccc12 0.15%
CCOC(=O)c1c(NC(=O)c2cccs2)sc(C)c1C -0.63%
O=C(CCl)Nc1ccc(Sc2ccc(NC(=O)CCl)cc2)cc1 -0.49%
O=C(Nc1ccccc1)N1CCN(Cc2ccccc2)CC1 4.02%
COc1ccc(CCNC(=O)C(=O)NCC2CCNCC2)cc1OC -1.92%
Cn1c(=O)c(=O)n(C)c2cc(S(=O)(=O)NCCN3CCN(c4ccccc4F)CC3)ccc21 3.58%
C/C=C/c1ccc(OCCOc2ccc(C=O)cc2OC)c(OC)c1 0.41%
O=C(Nc1cccc(C(F)(F)F)c1)c1ccc(N2CCNCC2)c([N+](=O)[O-])c1 1.22%
O=C(c1c(Cl)cccc1Cl)N1CCN(c2cccc3[nH]ccc23)CC1 0.73%
COC(=O)/C=C(\Oc1ccccc1)C1(O)CCCCC1 -1.22%
Cc1ccccc1NC(=O)Nc1ccccc1N1CCCCC1 2.91%
COc1ccc(N(Cc2ccccc2)S(=O)(=O)c2cccc(C(=O)O)c2)cc1 0.36%
CC(C)n1c(=S)[nH]c2cc(C(F)(F)F)ccc21 -2.42%
Cc1ccc(OCC(=O)N/N=C/c2ccncc2)cc1 -0.52%
COc1ccc(/C=N/Nc2nc3ccccc3o2)cc1OC 4.92%
CCN(CCCNC(=O)CCn1c(=O)[nH]c2ccsc2c1=O)c1ccccc1 4.65%
Cc1ccc(NC(=O)CC(=O)Nc2ccc(C)cc2)cc1 1.54%
O=c1c2ccccc2nc(CSc2nnnn2-c2ccccc2)n1-c1ccccc1 5.88%
Cc1ccc(S(=O)(=O)NC(=O)Nc2nc(-c3ccc(F)c(F)c3)cs2)cc1 7.86%
CC(=O)Nc1ccc(NC(=S)NC(=O)/C=C/c2ccccc2)cc1 -3.02%
CCS(=O)(=O)N1CCC(C(=O)N2CCN(c3ccccc3)CC2)CC1 -1.23%
O=S(=O)(NCc1ccccn1)c1ccc(F)cc1 -3.61%
COCCCNC(=S)NC(=O)c1ccccc1 1.37%
Cc1ccc(S(=O)(=O)c2c(N)n(C)c3nc4ccccc4nc23)cc1 -2.43%
COc1ccc(CN(Cc2ccc(OC)cc2)C(=O)c2cccs2)cc1 1.79%
O=C(/C=C/c1ccccc1Cl)Nc1ccc(S(=O)(=O)Nc2ncccn2)cc1 -1.98%
OCC1(Cc2ccccc2)CCN(Cc2cc3ccccc3o2)CC1 -0.66%
OC(c1ccccc1)C(CN1CCOCC1)c1ccccc1 (stereo not given) 0.23%
O=C1C(Cc2ccc(O)cc2)NC(=S)N1Cc1ccccc1 (stereo not given) -2.34%
Cc1ccc2c(N)c(C(=O)c3ccccc3)sc2n1 3.2%
CN(Cc1nc(-c2cnccn2)no1)Cc1n[nH]c2c1CCCCC2 -0.67%
O=C1N=C(N2CCc3ccccc3C2)S/C1=C\c1ccc(O)cc1 -2.98%
C#CCNc1ccc(C(=O)OCC)cc1 -0.22%
CCN(CC)CCNC(=O)c1ccc(NC(=O)c2c(F)cccc2Cl)cc1 1.18%
O=C(Nc1cccnc1)c1cc([N+](=O)[O-])ccc1Cl -1.81%
Cc1[nH]n(C)c(=O)c1N=Nc1ccc(S(C)(=O)=O)cc1 1.89%
Cc1ccc(-c2nc(CS(=O)CC(=O)NC3CCCC3)c(C)o2)cc1 (stereo not given) 2.35%
O=C(Nc1cc(C(F)(F)F)ccc1Cl)C(=O)N1CCCCC1 0.04%
CCN(CC(=O)NC1CCS(=O)(=O)C1)S(=O)(=O)c1ccccc1 (stereo not given) -0.95%
CCN1CCN(CC(=O)Nc2sc3c(c2C#N)CCC3)CC1 -0.82%
COC(=O)c1cc2c(N)c(C(=O)c3ccc(Cl)cc3)sc2nc1C(OC)OC -2.57%
S=c1[nH]nc(-c2cccs2)n1/N=C/c1cccs1 -2.19%
Cc1coc2cc3oc(=O)c(CCC(=O)O)c(C)c3cc12 5.73%
COc1cc(C(=O)Nn2c(O)c(C3=c4ccccc4=NC3=O)sc2=S)ccc1O -2.51%
COC(=O)CC1=NN(c2ccccc2)C(=O)C1 -1.29%
COc1c(C=O)c(CCN(C)C(=O)c2ccc(F)cc2)cc2c1OCO2 0.06%
Cc1cc(C)c2c(n1)nn1c(N3CCOCC3)cc(C)nc21 -0.28%
FC(F)(F)Oc1ccc(-c2cn3cccnc3n2)cc1 -1.79%
COc1ccc(Cc2cc(-c3ccc(F)cc3)n[nH]c2=O)cc1 -0.9%
CC(C)(C)C(=O)Cn1c(NCCO)nc2ccccc21 -0.8%
CC(Sc1nnnn1C1CCCCC1)C(=O)O (stereo not given) -1.64%
Cc1ccc(NC(=O)OCc2cncs2)cc1 2.2%
Cn1c(=O)c2c(nc(N3CCCCCC3)n2CC(=O)c2ccc(Br)cc2)n(C)c1=O -1.77%
Nc1ccc(C(=O)NCc2ccccc2)cc1 2.22%
NNC(=O)c1ccc(COCC(F)(F)C(F)F)cc1 2.09%
Cc1nc2sc3c(c2c(=O)n1NC(=O)CCl)CCCC3 1.1%
CC(=O)c1cccc(CN2CCC(CO)(Cc3ccccc3)CC2)c1 -2.2%
CCCCN(CCCC)CC(O)Cn1c2ccccc2c(=O)c2ccccc21 (stereo not given) 0.32%
O=C(Nc1nc2ccccc2s1)c1ccc2c(c1)OCO2 -1.51%
N/C(=N\OC(=O)c1cc(-c2ccccc2)nc2ccccc12)c1ccncc1 2.66%
Cc1cc(C(=O)OCC(=O)Nc2nccs2)c2ccccc2n1 -2.08%
O=C(CCCl)Nc1ccc(S(=O)(=O)NCc2ccco2)cc1 4.12%
Cc1nnc(SCC(=O)N2CCc3ccccc32)n1-c1ccccc1 4.42%
Cc1nc2cccnc2nc1C 6.05%
S=c1nc2ccccc2c2nc(-c3cccnc3)[nH]n12 1.58%
Cc1ccc(Cl)c(OCC(=O)NN2CCN(C)CC2)c1 -4.89%
CC(C)Oc1ccc(C(=O)NC(C)(C)CO)cc1 -0.33%
CN(C)N=Nc1ccc2nc[nH]c2c1 2.5%
Cc1cc(C)nc(S/C=C/C(=O)c2ccccc2)n1 1.73%
CC(=O)NC(=S)Nc1ccc(NC(=S)NC(=O)c2ccc([N+](=O)[O-])cc2)cc1 1.61%
O=C(NCc1ccccn1)Nc1ccc(F)cc1 3.54%
O=C(O)C(c1ccccc1)C1(O)CCCCC1 (stereo not given) 7.89%
CCCSc1ncccc1C(=O)O 5.65%
CCOC(=O)c1c(C)nn(-c2ncccc2NC(=O)CCC(=O)O)c1C -3.19%
O=C(Nc1ccccc1)C1CC(=O)n2c(nc3ccccc32)N1 (stereo not given) -0.1%
COc1ccc(C(C)=O)cc1COc1ccc(Cl)c(C)c1 1.76%
c1csc(-c2nnc(COc3ncnc4sccc34)o2)c1 1.62%

From PubChem BioAssay AID1321 (The Scripps Research Institute Molecular Screening Center, 2008)
